VLA-4 inh – inhibition in a human VLA-4 binding assay. inhibition, % (about 7 µM as worked out from the volumes in the protocol). VLA-4 expressing cells, ligand binding flow cytometry. actives 0.2% (n = 330,000). P13612; in the data active means inhibition above about 50%
Target sequence (P13612 whole entry, looked up): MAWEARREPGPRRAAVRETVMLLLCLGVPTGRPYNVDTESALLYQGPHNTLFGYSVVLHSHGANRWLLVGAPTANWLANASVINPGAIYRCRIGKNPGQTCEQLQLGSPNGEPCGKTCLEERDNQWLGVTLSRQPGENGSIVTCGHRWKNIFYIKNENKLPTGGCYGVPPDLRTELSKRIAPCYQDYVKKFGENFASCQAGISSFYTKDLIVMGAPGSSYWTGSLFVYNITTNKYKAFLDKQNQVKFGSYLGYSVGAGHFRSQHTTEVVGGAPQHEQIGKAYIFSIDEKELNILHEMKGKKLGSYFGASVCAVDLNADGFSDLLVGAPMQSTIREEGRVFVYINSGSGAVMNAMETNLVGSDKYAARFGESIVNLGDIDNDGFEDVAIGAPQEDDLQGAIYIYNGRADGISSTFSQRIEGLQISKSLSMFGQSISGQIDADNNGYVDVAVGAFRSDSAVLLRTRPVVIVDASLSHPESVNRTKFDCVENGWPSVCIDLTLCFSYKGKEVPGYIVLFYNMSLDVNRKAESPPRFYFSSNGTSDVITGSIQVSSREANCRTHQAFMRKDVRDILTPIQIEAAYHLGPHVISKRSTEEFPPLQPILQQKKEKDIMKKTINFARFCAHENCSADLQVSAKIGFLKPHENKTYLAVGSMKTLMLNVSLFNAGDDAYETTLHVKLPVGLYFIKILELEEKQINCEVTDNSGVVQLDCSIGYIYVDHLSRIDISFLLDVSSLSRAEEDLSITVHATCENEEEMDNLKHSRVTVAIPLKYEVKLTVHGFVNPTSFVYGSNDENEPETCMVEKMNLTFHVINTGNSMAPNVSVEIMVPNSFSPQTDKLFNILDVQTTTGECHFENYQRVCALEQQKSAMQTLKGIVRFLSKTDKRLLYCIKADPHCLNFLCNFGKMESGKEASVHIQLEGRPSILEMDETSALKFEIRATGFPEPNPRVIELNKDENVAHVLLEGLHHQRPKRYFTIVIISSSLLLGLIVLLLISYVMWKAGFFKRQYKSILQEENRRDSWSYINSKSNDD
MEP2-GFP yeast – alters MEP2-GFP fluorescence in TOR pathway yeast screen | actives 0.51% (n = 330,000) | S. cerevisiae MEP2-GFP strain, flow cytometry GFP, 3 h; 100% = DMSO control level | AID 2016 | GFP response vs DMSO, % at 10 µM;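 active means GFP response versus DMSO above a set limit, roughly screen mean plus 3 SD, cut at about 180% in these data; inconclusive means fewer than 70 cells counted for a yeast strain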;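 further: median GFP fluorescence of the barcode-gated MEP2-GFP cells per well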
CIT2 TOR yeast – yeast TOR pathway CIT2-GFP modulation; S. cerevisiae CIT2-GFP strain, flow cytometry, 3 h; 100 means same as DMSO wells; GFP response vs DMSO, % at 10 µM; actives 0.065% (n = 320,000); AID 2029;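 active means GFP response relative to DMSO above a set limit, near the screen mean plus 3 SD, cut at about 150% in these data; inconclusive means Fewer than 70 cells measured for a yeast strain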;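 further: ratio of well median GFP fluorescence to mean of DMSO wells on the plate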
AGP1 TOR yeast – alters AGP1-GFP fluorescence in TOR pathway yeast screen; S. cerevisiae AGP1-GFP multiplex flow cytometry, 3 h; GFP as percent of DMSO wells; GFP response vs DMSO, % at 10 µM; actives 0.02% (n = 320,000); AID 2066;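 active means GFP response relative to DMSO above a set limit, near screen average plus 3 SD, cut at about 150% in these data; inconclusive means fewer than 70 cells counted for the yeast strain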;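 further: median GFP channel fluorescence of the gated AGP1 strain per well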
RPL19A-GFP yeast – modulators of TOR pathway RPL19A-GFP in S. cerevisiae | S. cerevisiae RPL19A-GFP strain, flow cytometry, 3 h; active compounds read low | percent response vs DMSO, % at 10 µM | actives 0.3% (n = 330,000) | AID 2025;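 active means percent response vs DMSO below 50%; inconclusive means fewer than 70 events counted for the yeast strain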;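 further: median channel GFP fluorescence of the barcoded RPL19A-GFP strain; ratio of sample median GFP to plate DMSO average so 100% = DMSO; lower means less RPL19A-GFP as with rapamycin TOR inhibition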
LAP4-GFP MLPCN – alters LAP4-GFP fluorescence in TOR pathway yeast screen. actives 0.34% (n = 320,000). AID 2023. S. cerevisiae LAP4-GFP multiplex, flow cytometry GFP, 3 h; median GFP as percent of DMSO wells. GFP response vs DMSO, % at 10 µM;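 active means GFP response vs DMSO above a set limit, about the screen mean plus 3 SD, cut at about 150% in these data; inconclusive means under 70 cell events counted for the yeast strain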
* marks the source's active call; other numbers are inactive results; ? = inconclusive; ! = a repeat was not active; [ ] = another dose, or the depositor's remark. Most compounds without a hit are left out; they make up all but 1.1% or so of the library.

SMILES	VLA-4 inh	MEP2-GFP yeast	CIT2 TOR yeast	AGP1 TOR yeast	RPL19A-GFP yeast	LAP4-GFP MLPCN
COc1cccc(C(=O)Nc2cccc(C(C)=O)c2)c1	10	108	108	103	106	104
Cc1ccccc1OCC(=O)NCC(=O)OCc1ccc(Br)cc1	-2	101	105	95	107	103
O=C(c1cccnc1)N1CCC(Oc2ccc(C(=O)N3CCCC(O)C3)cc2)CC1 (configuration not stated)	4	99	109	105	108	101
Cc1ccc(-c2n[nH]c(=O)c3ccccc23)cc1S(=O)(=O)NCCN1CCOCC1	1	90	92	94	94	88
OC(CNCC1CCCCC1)COc1ccccc1 (configuration not stated)	-2	362*[may fluoresce violet]	?	?	49*[may fluoresce violet]	63
CCN1CCN(CCC2Oc3cc([N+](=O)[O-])ccc3NC2=O)CC1 (configuration not stated)	13	375*[may fluoresce violet]	?	?	57	94
CC1CN(c2nnnn2-c2ccccc2)CC(C)O1 (configuration not stated)	4	188*	112	29	78	95
COc1ccccc1P(=O)(c1ccccc1)c1ccc([N+](=O)[O-])cc1 (configuration not stated)	11	108	99	99	107	96
O=C(CNC(=O)c1ccncc1)N/N=C/c1cccc([N+](=O)[O-])c1	7	156	170*	106	122	123
O=c1c2cc(Br)ccc2nc(-c2ccccc2)n1O	4	93	87	97	103	110
Cc1cccc(C(=O)NC(=S)NCc2ccccc2)c1	-11	98	92	95	99	108
COc1ccc(NC(=O)/C(C#N)=C/c2ccc(Sc3nncn3C)c([N+](=O)[O-])c2)cc1	52*	93	94	103	101	108
Nc1c2ccccc2nc2ccccc12	-5	206*![may fluoresce violet]	?	?	37*[may fluoresce violet]	68
O=C(c1ccco1)N1CCN(C(c2coc3ccc(Cl)cc3c2=O)c2nnnn2C2CCCC2)CC1 (configuration not stated)	-8	416*[may fluoresce violet]	?	?	20*[may fluoresce violet]	93
CCOP(=O)(OCC)C(O)c1cc(OC)c(OC)c(OC)c1 (configuration not stated)	6	97	100	103	100	98
COc1ccccc1C(=O)NCCC(=O)NCC(c1ccco1)N1CCCC1 (configuration not stated)	41	107	101	104	103	108
CC(C)n1cc(CN2CCN(C)C(CCO)C2)c2ccccc21 (configuration not stated)	-19	97	108	100	101	91
CCc1ccc(OCC(=O)Nc2ccc(S(=O)(=O)Nc3ccccn3)cc2)cc1	9	102	112	101	102	100
O=C(c1ccccc1Br)N1N=C(c2ccccc2)CC1c1ccccc1F (configuration not stated)	2	790*[may fluoresce violet]	?	?	19*[may fluoresce violet]	65
Cc1cccc2nc(-c3cccnc3)c(NCCC(C)C)n12	-316	179*	145	108	108	149
CCOC(=O)C1CCN(CC(=O)c2ccc(O)c(C)c2O)CC1	30	105	102	106	105	113
CC1(C(=O)OCC(=O)Nc2nnc(-c3ccccc3)o2)CC1(Cl)Cl (configuration not stated)	5	98	103	106	97	112
Cc1[nH]n(-c2ccccc2)c(=O)c1/C=N/Nc1nncc(-c2ccccc2)n1	11	113	89	88	89	271*
O=C(CS(=O)(=O)c1ccccc1)c1cc2ccccc2oc1=O	6	183*[may fluoresce violet]	?	?	12*[may fluoresce violet]	?
CCCSc1ccc(-c2nn(-c3ccccc3)cc2/C=C(/C#N)C(=O)N2CCOCC2)cc1	21	106	101	102	99	102
SMILES	VLA-4 inh	MEP2-GFP yeast	CIT2 TOR yeast	AGP1 TOR yeast	RPL19A-GFP yeast	LAP4-GFP MLPCN
Cc1ccc(C(=O)CC(=O)c2ccccc2)cc1	7	109	106	100	103	94
CC(C)(CC(=O)O)CC(=O)Nc1ccccc1Oc1ccccc1	-6	249*[may fluoresce violet]	?	?	41*[may fluoresce violet]	56
O=S1(=O)N=C(N2CCc3ccccc3C2)c2ccccc21	0	336*[may fluoresce violet]	?	?	43*[may fluoresce violet]	87
CCOc1cc(/C=N/NC(=O)c2ccc(N(C)S(=O)(=O)c3ccccc3)cc2)ccc1OC	5	515*[may fluoresce violet]	?	20	65	89
COc1ccc(NC(=O)Cn2nnc(C(=O)NCc3ccco3)c2N)cc1	-1	134	?	?	22*[may fluoresce violet]	80
COc1ccc(NC(=O)CSc2nnc(NC(=O)C3CCC3)s2)cc1	-3	106	105	93	105	90
O=C(O)c1ccccc1OCC1CCCO1 (configuration not stated)	-1	103	90	96	102	99
O=S1(=O)Nc2c(ccc3cccnc23)-c2ccccc21	21	116	81	97	92	240*
CC1=C(C(=O)OCC2CCCO2)C(c2ccncc2)C2=C(CC(C)(C)CC2=O)N1 (configuration not stated)	-2	216*[may fluoresce violet]	?	94	99	99
O=C(COc1ccc([N+](=O)[O-])cc1)Nc1ccc2c(c1)nc1n2CCOC1	0	203*[may fluoresce violet]	?	?	11*[may fluoresce violet]	48
O=C(Cn1nc(-c2ccccc2)c2ccccc2c1=O)NCCN1CCOCC1	9	734*[may fluoresce violet]	?	?	42*[may fluoresce violet]	94
CSc1ccccc1C(=O)NC1CCCc2ccccc21 (configuration not stated)	9	100	107	109	102	98
Cc1cc(C)n(CCC(=O)N2CCc3ccccc32)n1	22	105	109	111	100	97
O=C(NC1CCCC1)C(c1ccccc1F)N(C(=O)c1csnn1)C1CC1 (configuration not stated)	6	106	90	95	99	103
Cc1ccc(N(CC(=O)NCc2ccc(F)cc2)C(=O)CCC(=O)Nc2ccccn2)cc1C	3	564*[may fluoresce violet]	?	?	45*[may fluoresce violet]	76
CCCCNC(NCCCC)=C(S(=O)(=O)CC)S(=O)(=O)CC	-4	230*[may fluoresce violet]	?	?	64	89
